Most compounds without a hit are left out; they make up all but 2.4% or so of the library.
UHRF1 MBD2 ctr – human UHRF1 methylated DNA binding inhibitors; AID 687016; hit rate 0.75% among 370,000; Q96T88; inhibition, % at 4.4 µM; UHRF1 binding to methylated oligo, TR-FRET; in the data active = inhibition above about 21%;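 note: UHRF1 SRA domain binding a hemimethylated CpG hairpin DNA probe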
PLCg1 inh – inhibitors of human phospholipase C gamma1; P19174; purified PLC-gamma1, fluorogenic substrate, fluorescence; inhibition, % at 12.2 µM; hit rate 0.84% among 370,000; AID 720700
Target sequence (P19174 whole entry, looked up): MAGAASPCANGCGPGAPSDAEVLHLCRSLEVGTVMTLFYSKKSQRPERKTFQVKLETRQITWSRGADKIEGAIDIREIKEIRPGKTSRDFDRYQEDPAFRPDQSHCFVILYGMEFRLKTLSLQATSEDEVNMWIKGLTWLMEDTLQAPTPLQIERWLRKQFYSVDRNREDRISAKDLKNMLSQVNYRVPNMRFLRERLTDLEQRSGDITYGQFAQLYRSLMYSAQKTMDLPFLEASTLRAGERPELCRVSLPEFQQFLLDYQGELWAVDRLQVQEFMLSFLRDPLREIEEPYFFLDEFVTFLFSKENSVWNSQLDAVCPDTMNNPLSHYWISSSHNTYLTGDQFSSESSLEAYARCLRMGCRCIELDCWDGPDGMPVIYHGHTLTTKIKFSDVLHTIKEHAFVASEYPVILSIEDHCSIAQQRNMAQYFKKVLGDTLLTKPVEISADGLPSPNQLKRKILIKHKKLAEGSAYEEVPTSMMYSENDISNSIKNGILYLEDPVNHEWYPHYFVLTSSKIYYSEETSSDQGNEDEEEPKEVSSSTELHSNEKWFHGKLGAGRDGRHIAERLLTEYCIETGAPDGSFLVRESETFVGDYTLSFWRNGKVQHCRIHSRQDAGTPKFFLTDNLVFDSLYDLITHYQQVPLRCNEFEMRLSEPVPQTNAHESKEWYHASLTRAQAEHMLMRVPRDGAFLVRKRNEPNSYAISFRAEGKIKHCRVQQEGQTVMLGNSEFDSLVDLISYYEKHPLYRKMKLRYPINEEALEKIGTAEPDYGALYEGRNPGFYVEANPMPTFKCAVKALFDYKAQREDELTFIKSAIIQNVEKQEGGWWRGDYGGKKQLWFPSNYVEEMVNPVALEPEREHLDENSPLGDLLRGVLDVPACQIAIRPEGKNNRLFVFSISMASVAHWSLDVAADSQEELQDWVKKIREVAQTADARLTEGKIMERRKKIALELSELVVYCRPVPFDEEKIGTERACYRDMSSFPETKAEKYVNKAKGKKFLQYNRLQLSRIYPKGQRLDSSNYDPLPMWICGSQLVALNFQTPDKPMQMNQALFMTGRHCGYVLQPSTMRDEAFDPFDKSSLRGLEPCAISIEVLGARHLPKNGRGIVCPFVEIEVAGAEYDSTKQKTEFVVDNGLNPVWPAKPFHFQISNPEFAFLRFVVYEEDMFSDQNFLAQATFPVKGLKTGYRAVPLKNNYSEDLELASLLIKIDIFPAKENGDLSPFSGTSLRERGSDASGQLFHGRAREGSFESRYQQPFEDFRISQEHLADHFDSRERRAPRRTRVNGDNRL
PLCb3 inh – inhibitors of human phospholipase C beta3 | Q01970 | Purified PLC-beta3, fluorogenic substrate, fluorescence | inhibition, % at 12.2 µM | hit rate 0.18% among 370,000; in the data active = inhibition above about 11%
MBD2 inh – MBD2-methylated oligo binding inhibition; TR-FRET, MBD2 binding to methylated oligonucleotide; inhibition, % at 4.4 µM; hit rate 0.31% among 370,000; Q9UBB5; in the data active = inhibition above about 13%
LEDGF integ inh – blocks HIV-1 LEDGF/p75-dependent DNA integration. TR-FRET IN-LEDGF/p75 DNA integration, Eu/Cy5. inhibition, % at 3.7 µM. hit rate 0.64% among 370,000. AID 743269;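 active = inhibition above the screen-wide mean plus 3 SD, cut at about 13% in these data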;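 note: signal is the Cy5 over europium emission ratio at 671 and 618 nm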
PLCg1 ctr – inhibits human PLC-gamma1 in PLC-beta3 counter-screen. shares compounds with PLCg1 inh. purified PLC-gamma1, fluorogenic substrate, fluorescence. inhibition, % at 12.3 µM. hit rate 3.1% among 3,300. AID 743258
PLCbeta3 conf – human PLC-beta3 inhibition, confirmation. shares compounds with PLCg1 inh. purified PLC-beta3, fluorogenic substrate fluorescence. AID 743261. inhibition, % at 12.3 µM. hit rate 1% among 3,300; in the data active = inhibition above about 11%
Numbers stand for hits; n = inactive; x = no result shown. Cut-off read from the data, not from the text of the source, unless noted: active = inhibition above about 9.5%; inactive = the rest.

SMILES	UHRF1 MBD2 ctr	PLCg1 inh	PLCb3 inh	MBD2 inh	LEDGF integ inh	PLCg1 ctr	PLCbeta3 conf
Cn1cnc([N+](=O)[O-])c1S(=O)(=O)Nc1ccccc1	n	n	n	n	n	x	x
CC(C)(C)c1cc(C(=O)CCN2CCOCC2)cc(C(C)(C)C)c1O	n	13	n	n	n	n	n
O=C(N=Nc1c(O)n(Cc2ccccc2)c2ccccc12)c1cc2ccccc2cc1O	n	n	n	n	n	x	x
COC(=O)[C@]12C[C@H](CC(=O)NCCCN3CCCC3=O)C(=O)N(Cc3cccc4ccccc34)C1=C[C@H](C(C)(C)C)O[C@@H]2C	n	n	n	n	n	x	x
O=c1cc([O-])[n+]2c3n1CCCN3CCC2	n	n	12	n	n	n	n
CCN(CC)C(=O)C[n+]1cccc(C(N)=O)c1	n	9.6	n	n	n	n	n
CCc1cccc(NC(=O)c2ccc(Cn3nc(C)cc3C)o2)c1	n	9.8	n	n	n	n	n
CCc1ccccc1NC(=O)CN1CCN(C(=O)CNC(=O)c2ccc(N3CCCC3=O)cc2)CC1	n	12.2	n	n	n	n	n
CCc1ccc(C(=O)NNc2cc(Cl)ccc2Cl)cc1	n	10.0	n	n	n	n	n
O=C(NCCN1CCOCC1)Nc1ccc(Cl)cc1	n	12.3	n	n	n	n	n
COc1ccc(OC)c(S(=O)(=O)N2CCCC(N3CCN(c4ccccc4)CC3)C2)c1 (stereo not drawn)	n	11	n	n	n	n	n
O=C(CC(=O)N/N=C/c1ccc(O)cc1)N/N=C/c1ccc(O)cc1	n	12	n	n	n	n	n
COC(=O)c1scc(C)c1-n1ccc(C(=O)C(=O)N(C)C)c1	n	n	12.7	n	n	n	n
O=C(NCc1ccco1)c1ccc(CNc2c(N3CCCCC3)c(=O)c2=O)cc1	n	n	11	n	n	n	n
Cc1ccc(Cn2nnc3c2-c2ccccc2S(=O)(=O)N(C2CC2)C3)cc1	n	n	n	n	n	x	x
COc1ccc(-n2c(=S)[nH]c3cc(C(=O)N(C)Cc4ccccc4)ccc3c2=O)cc1	n	12	n	n	n	n	n
CCOC(=O)c1nncc(-c2ccccc2)n1	n	n	11	n	n	n	n
C[C@@H]1COc2cc(Br)ccc2S(=O)(=O)N1Cc1cn(Cc2ccc(Cl)cc2)nn1	n	n	n	n	n	x	x
O=C(CSc1ccc(Br)c2cccc(Cl)c12)Nc1ccc(S(=O)(=O)Nc2nccs2)cc1	n	11.0	n	n	n	n	n
COc1ccc(C2C(C(=O)NCCCN3CCOCC3)c3ccccc3C(=O)N2c2ccc(OC)cc2)cc1 (stereo not drawn)	n	n	11	n	n	n	n
O=C(NCCc1ccccc1)OCc1cn(Cc2ccccc2C(F)(F)F)nn1	n	n	n	n	n	x	x
O=C(NNC(=O)c1ccc(F)cc1)c1ccncc1	n	11	n	n	n	n	n
C=CCc1cccc(CNc2nc3ccccc3n2CCN2CCOCC2)c1O	n	10.0	13.6	n	n	n	n
CCCCC(=O)Nc1ccc(C(=O)Nc2cccnc2)cc1	n	10.0	n	n	n	n	n
C=CCN1[C@H](CC(C)C)COc2cc(N3CCSCC3)ccc2S1(=O)=O	n	n	n	n	n	x	x
SMILES	UHRF1 MBD2 ctr	PLCg1 inh	PLCb3 inh	MBD2 inh	LEDGF integ inh	PLCg1 ctr	PLCbeta3 conf
CC(=O)c1ccc(OC(C)C)c(CSC(=N)N)c1	n	12.0	12.0	n	n	n	n
CN(C)c1ccc(-c2nc3ncc(Cl)cc3[nH]2)cc1	n	n	n	n	n	x	x
Cc1nnc2sc(SCC(=O)N3CCCCC3)nn2c1=O	n	12	n	n	n	n	n
C=CC[C@H](CC(=O)OC(C)(C)C)C(=O)OC[C@@H]1CCCN1C(=O)[C@@H](CC=C)CC(=O)NCCO	n	9.8	n	n	n	n	n
CCOC(=O)c1sc(-c2ccccc2)cc1NC(=O)CSc1nnnn1C	n	13.2	n	n	n	n	n
COC(=O)c1ccc2nc(-c3ccc(Cl)cc3)c(Cc3cccc(Cl)c3)n2c1	n	n	n	n	n	x	x
CCc1cccc(NC(=O)CN(c2ccc(OC)cc2)S(=O)(=O)c2c(C)n[nH]c2C)c1	n	13.9	10.6	n	n	16.4	13.1
Cc1onc(-c2c(F)cccc2Cl)c1C(=O)N1C=CC(C(F)(F)Cl)=NCC1	n	13	11	n	n	n	n
Cc1nnc(SCCOC(N)=O)n1C	n	n	n	n	n	x	x
CC(C)=CCN1CCN(Cc2nc(C(C)C)cs2)CC1CCO (stereo not drawn)	n	n	n	n	n	x	x
CC12CN3CC(C)(CN(C1)C3c1ccc3c(c1)OCO3)C2=O (stereo not drawn)	n	n	n	n	n	x	x
COc1ccc(N2CCN(S(=O)(=O)c3cccc4nsnc34)CC2)cc1	n	n	n	n	n	x	x
CCOC(=O)c1cnc2ccc(Br)cc2c1NCC(C)O (stereo not drawn)	n	12	n	n	n	n	n
Cc1nc(NC2CCCC2)c2nnn(Cc3ccccc3)c2n1	n	n	n	n	n	x	x
O=C(Nc1ccc(N2CCCCC2)cc1)c1cccnc1	n	n	n	n	n	x	x
COc1ccccc1N1CCN(C(=O)c2cc3c(C)nn(-c4ccccc4)c3s2)CC1	n	n	n	n	n	x	x
CCOC(=O)CC[C@@H]1CC[C@]2(CCCN(S(=O)(=O)c3ccccc3)C2)O1	n	n	n	n	n	x	x
C[C@H]1[C@@H](NC(=O)Cc2ccsc2)CC[C@@]23CCCN2C(=O)CCC[C@@H]13	n	n	n	n	n	x	x
CC(O)CNCCCOc1ccc(Cl)cc1C(C)(C)C (stereo not drawn)	n	12	n	n	n	n	n
O=C(NCc1cccnc1)c1cc(C2CCCN(C(=O)c3cccs3)C2)on1 (stereo not drawn)	n	16	n	n	n	n	n
O=C(N=C1N(CC2CC2)CC2(C=C3CCCCC3n3c(=O)n(-c4ccccc4)c(=O)n32)N1C(=O)OCc1ccccc1)c1ccccc1 (stereo not drawn)	n	n	n	n	n	x	x
O=C1CN(C(=O)c2ccccc2F)C(c2ccccc2)c2cc(Cl)ccc2N1 (stereo not drawn)	n	10.1	n	n	n	n	n
COC(=O)[C@@]12CCCCC3=C1N(CCC3)C(=O)[C@H]2CC(=O)NCc1ccc(OC)c(OC)c1	n	n	n	n	n	x	x
COc1ccc(/C=N/NC2=NCCCCC2)c(OC)c1	n	n	n	n	n	x	x
